Sampled rows, rich in hits. Any-hit rate of the full collection: about 16%.
TDP1 cell noCPT: qHTS for Inhibitors of human tyrosyl-DNA phosphodiesterase 1 (TDP1): qHTS in cells in absence of CPT. actives 15% (n = 420,000). DT40 Tdp1-/- hTDP1 cells, no CPT, ATP luminescence, 48 h. Potency, µM (highest dose often 46.2 µM), without a hit: at the top dose activity change, negative = growth inhibition, hits mostly inhibitors; also: potency is read from the fitted curve at half-maximal effect; % is scaled to controls: 0 for no effect and ±100 for the full control effect; nearly all actives have a fitted effect of over 55% in size
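Seeded 400 DT40-hTDP1 cells/well (vehicle DMSO, no 20 nM CPT); pinned compounds; ≥48 hr at 37 °C; CellTiter-Glo luminescence as viability measure.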
TDP1 cell CPT: qHTS for Inhibitors of human tyrosyl-DNA phosphodiesterase 1 (TDP1): qHTS in cells in presence of CPT; actives 12% (n = 420,000); chicken DT40 Tdp1-/-;hTDP1 cells + 20 nM CPT, ATP luminescence, 48 h; Potency, µM (series often up to 46.2 µM), without a hit: at the highest dose activity change, negative = growth inhibition, hits mostly inhibitors; also: potency is read from the fitted curve at half-maximal effect; % is scaled to controls: 0 for no effect and ±100 for the full control effect; nearly all actives have a fitted effect of over 55% in size
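Cell growth measured by CellTiter-Glo luminescence after a minimum 48 h, 37 C compound exposure with 20 nM CPT in Tdp1-knockout DT40 cells stably expressing hTDP1, seeded 400/well; qHTS titration format.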
miR-21 act: qHTS Assay for Modulators of miRNAs and/orActivators of miR-21; HeLa miR-21 FLuc reporter, luciferase, 48 h; Potency, µM (doses to about 38.3 µM), without a hit: top-dose activity change, positive = activation, actives largely listed as activators; 340,000 tested, under 10 active;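 also: % of control where 0% means no effect; miR-21 action dims this reporter so a rising signal means less miR-21 action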
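Compounds were titrated across several concentrations (up to approximately 40 uM) and incubated 48 hours with HeLa miR-21-FLuc reporter cells (miR-21 target sequence downstream of FLuc, endogenous miR-21). Readout was firefly luciferase luminescence after lytic detection reagent.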
TDP1 block: qHTS Assay for Inhibitors of Tyrosyl-DNA Phosphodiesterase (TDP1); Tyrosyl-DNA phosphodiesterase 1 (Homo sapiens), Q9NUW8; recombinant TDP1, AlphaScreen DNA substrate cleavage; Potency, µM (top dose mostly 130 µM), for the others: at the top dose activity change, negative = inhibition, most hits filed as inhibitors; actives 0.28% (n = 350,000); also: potency is read from the fitted curve at half-maximal effect; % is scaled to controls: 0 for no effect and ±100 for the full control effect; nearly all actives have a fitted effect of over 40% in size
Target sequence (Q9NUW8 whole entry, looked up): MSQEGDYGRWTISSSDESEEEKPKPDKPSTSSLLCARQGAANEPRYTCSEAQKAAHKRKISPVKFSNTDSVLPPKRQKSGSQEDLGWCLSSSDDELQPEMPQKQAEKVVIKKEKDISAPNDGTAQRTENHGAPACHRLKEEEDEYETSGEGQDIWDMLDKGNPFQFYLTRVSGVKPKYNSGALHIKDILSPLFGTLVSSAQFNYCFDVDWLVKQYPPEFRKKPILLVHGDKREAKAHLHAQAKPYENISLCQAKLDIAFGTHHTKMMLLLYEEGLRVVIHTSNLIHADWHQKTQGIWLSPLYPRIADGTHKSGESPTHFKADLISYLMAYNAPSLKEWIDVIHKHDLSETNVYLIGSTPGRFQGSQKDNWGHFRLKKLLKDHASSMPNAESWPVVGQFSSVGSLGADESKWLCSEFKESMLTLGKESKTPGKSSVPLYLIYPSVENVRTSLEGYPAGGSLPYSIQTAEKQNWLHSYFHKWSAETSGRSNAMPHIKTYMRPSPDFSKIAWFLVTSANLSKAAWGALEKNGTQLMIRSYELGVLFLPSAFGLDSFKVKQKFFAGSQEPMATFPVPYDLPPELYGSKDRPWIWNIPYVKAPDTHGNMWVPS
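E. coli-derived human Tdp1, 1 nM final. Cpd preinc 15 min RT; substrate 15 nM final, 5 min RT; AS bead mix 10 ug/ml final, 10 min RT. Signal loss = tyrosine-FITC cleavage. No-enzyme wells = max signal.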
uPA surface inh: qHTS for Inhibitors of Cell Surface uPA Generation. cell surface uPA generation assay, qHTS. Potency, µM (series often up to 38.3 µM), for inactives: at the top dose activity change, negative = inhibition, actives largely listed as inhibitors. actives 0.31% (n = 330,000); active = well fitted inhibition curve with a large enough effect; inconclusive = small, poorly fitted or top-dose-only effect; inactive = no such curve, though single readings can be large or run the other way; tested in mouse RAW 264.7 cells; also: potency is read from the fitted curve at half-maximal effect; % is scaled to controls: 0 for no effect and ±100 for the full control effect; nearly all actives have a fitted effect of over 55% in size
* hit, by the source's call; ? = inconclusive; · = no result given; [ ] = remark or other dose. Unless noted, calls follow the shape of the dose curve; as a rule, active = well fitted curve in the direction sought with a large enough effect; inconclusive = small, poorly fitted or top-dose-only effect, or another doubt; inactive = no such curve, though single readings can be large; an effect the other way counts as inactive or inconclusive.

SMILES | TDP1 cell noCPT | TDP1 cell CPT | miR-21 act | TDP1 block | uPA surface inh
Cc1ccc(CNC(=O)COc2ccc(C)nc2[N+](=O)[O-])cc1 | -15% | -1% | -14% | 2% | -4%
COc1ccc(S(=O)(=O)Cc2ccc(C(=O)N3CCCC3)o2)cc1 | 0% | -30% | 2% | 3% | -3%
C/C(=N/NC(=O)c1ccccc1O)c1ccc(N2C(=O)C3CCCCC3C2=O)cc1 (stereo unspecified) | -5% | -19% | -30% | 6% | 1%
O=C(OCC#CCSc1nnc(-c2cccc3ccccc23)o1)c1ccc(F)cc1 | · | · | · | -8% | -28%
O=S(=O)(N(Cc1ccccc1)[C@@H](CO)Cc1ccccc1)N(Cc1ccccc1)[C@@H](CO)Cc1ccccc1 | 5.6µM* | ? | · | 1% | 18%
Cc1nnsc1S(=O)c1ccc(Cl)cc1 (stereo unspecified) | ? | ? | 20% | · | ?
CC1C/C(=N/Nc2nc3ccccc3[nH]2)CC(C)(C)C1 (stereo unspecified) | ? | 21µM* | 11% | 11% | -16%
C=C1C(=O)[C@]23C[C@H]1CCC2[C@@]1(C)C(C[C@@H]3O)[C@](C)(C(=O)OC)CC[C@@H]1OC(C)=O (stereo partly specified) | 0.92µM* | 0.82µM* | · | · | ·
CCOCCOc1nc2c(c(=O)n(C)c(=O)n2C)n1Cc1ccc(C)cc1 | 8.2µM* | ? | 3% | 0% | 10%
CCOC(=O)c1ccc(OCCOc2cccc(C)c2)cc1 | 8% | -6% | -3% | 50µM* | 5%
O=C(Nc1cccc(C(=O)O)c1)/C(=C\c1ccc2c(c1)OCO2)NC(=O)c1ccccc1 | 2% | 1% | 4% | 4% | 7%
Cc1cc(C)c(Cn2c3ccccc3c3cnn(CC(=O)NC4CCC(C)CC4)c(=O)c32)c(C)c1 (stereo unspecified) | ? | 13µM* | 2% | 0% | ·
Cc1ccccc1NC(=O)CSc1nc2cc3c(cc2cc1C)CCC3 | 3.7µM* | 4.6µM* | 11% | 6% | ?
Cc1ccc(CNC(=O)CCC2CCCN(Cc3ccc4cccc(F)c4n3)C2)o1 (stereo unspecified) | ? | -20% | -3% | 0% | -3%
COc1ccc(-c2nc3sc(CCNC(=O)c4ccc(C(C)(C)C)cc4)c(C)n3n2)cc1 | 8.2µM* | ? | -39% | 3% | ·
COCCNC(=O)c1c(NC(=O)c2cc(=O)c3cc(Cl)ccc3o2)sc2c1CCCC2 | -23% | -9% | 3% | 5% | ·
CC1Cc2ccccc2N1C(=O)CNc1ccccc1N1CCCCC1 (stereo unspecified) | ? | ? | 2% | 6% | 4%
COCCNC(=S)Nc1ccc2nc(N3CCN(C)CC3)cc(C)c2c1 | ? | -12% | -4% | · | 1%
COc1ccc(CN2CCN(c3ncnc4scc(-c5ccc(F)cc5)c34)CC2)cc1 | 21µM* | 16µM* | 13% | · | -11%
CC(C)OC(=O)c1ccc(COC(=O)c2cnccn2)cc1 | 3% | 7% | -5% | 3% | -3%
O=C(NCc1ccc(Cl)cc1)c1ccc(CSCc2cccc(Cl)c2)o1 | ? | -26% | 8% | -10% | ·
CCN(CC)S(=O)(=O)c1ccc(N2CCN(CCOc3ccc(OC)cc3)CC2)nc1 | 21µM* | 18µM* | 3% | 16% | -3%
CCOc1ccccc1C(=O)OCC(=O)NCc1ccc2c(c1)OCO2 | 11% | 2% | · | 0% | 6%
CCCCCCn1c(=O)n2n(c1=O)C[C@]1(OC(=O)NC3CCCC3)CN(S(=O)(=O)c3ccc(C)cc3)C[C@]1(O)C2 | 23µM* | ? | · | · | ·
O=C(C1CCN(S(=O)(=O)c2ccc(-n3cnnn3)cc2)CC1)N1CCCCC1 | ? | -5% | 7% | -9% | ·
SMILES | TDP1 cell noCPT | TDP1 cell CPT | miR-21 act | TDP1 block | uPA surface inh
CCCCNC(=NCc1cccc(C(F)(F)F)c1)Nc1ccccc1 | 10µM* | 13µM* | 19% | · | -6%
O=C(CSc1cccc[n+]1[O-])Nc1ccc([N+](=O)[O-])cc1Cl | ? | ? | -2% | 0% | -1%
COc1ccc(NC(=O)c2ccc(C(=O)c3ccccc3)o2)cc1 | 2.1µM* | ? | -23% | 7% | -6%
CC(=O)NCCC(=O)N1CCCC(N2CCN(c3cccc(Cl)c3)CC2)C1 (stereo unspecified) | 0% | -4% | -22% | · | 1%
COc1ccccc1N1CCN(C(=O)c2cc3ccccc3[nH]2)CC1 | ? | ? | -5% | 7% | 8%
O=C(CCCCN1CCCCC1)c1ccccc1 | -14% | -8% | · | · | 2%
Cc1ccc(C(C[N+](=O)[O-])c2c(C)[nH]n(-c3ccccc3)c2=O)cc1 (stereo unspecified) | 5.8µM* | 4.6µM* | -10% | 5% | -13%
CCOC(=O)N=Nc1c(O)n(CC(=O)OC)c2ccccc12 | 4% | 2% | 2% | 5% | -2%
Cc1cccc(Cn2c(O)c(N=NC(=S)Nc3ccccc3F)c3ccccc32)c1 | 7.3µM* | 7.3µM* | -1% | 11% | ?
Cc1ccc(NC(=O)CN(C)C(=O)Cn2c(=O)oc3ccccc32)cc1 | ? | -6% | · | -1% | -4%
CCN(CC)C(=O)Cn1cc(/C=C(\C#N)C(=O)N2CCN(c3ccccc3)CC2)c2ccccc21 | ? | 21µM* | 5% | 5% | ·
CCCCN(C(=O)c1cccc(-n2cnnn2)c1)c1c(N)n(CCCC)c(=O)[nH]c1=O | 1% | 4% | · | · | ·
CC(=O)c1ccc(NC(=O)c2nn(C)c3c2CS(=O)(=O)c2ccccc2-3)cc1 | -12% | -18% | -18% | 6% | ·
CCCCN1C2=C(C(=O)CC(C)(C)C2)C(c2ccccc2)C2=C1c1ccccc1C2=O (stereo unspecified) | 16µM* | ? | -4% | 4% | 0%
CCC(C)(C)C(=O)O[C@@H]1C[C@@H](C)C=C2C=C[C@H](C)[C@H](CC[C@@H]3C[C@@H](O)CC(=O)O3)[C@H]21 | 19µM* | 24µM* | · | 10% | ·
COc1ccc(NC(=O)CSc2nc3nc(C)cc(C)c3c(=O)[nH]2)cc1OC | -8% | -20% | · | 1% | -10%
